Assay results reported in the supplement of paper PMC10849652.
Of roughly 7,900 targets only a part is listed; those with a hit were picked by preference. About 0.6% of all pairs of compound and target were hits.

Legend:
Assay in all cases: log2 fold change, soluble protein after heating vs DMSO (PISA); higher = thermal stabilisation; K562 cells, 10 uM, 30 min; active = over 0.2 and 3.5 SD of the protein, either way, in both replicates (recomputed)
[1] = compound: C1=CC=C(C=C1)[C@H](COC2=CC3=C(C=C2)NC(=O)N3)NC(=O)C4=CC=CN(C4=O)CC5=CC(=C(C=C5)F)F
Method in brief: (§1)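 Soluble protein was defined as the supernatant after 21,000xg for 90 min. It came from K562 cells at 2×10^6 cells/mL given 10 μM compound for 30 min, heated in aliquots for 3 min across 48°C-58°C, pooled, and extracted in PBS with 0.5% NP-40 at 4°C, and was quantified by TMTpro 16plex LC-MS/MS with equalised channel sums. Thermal stability against control samples, from duplicates, is reported as log2 fold change.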

[2] = compound: CC1=C(SC2=C1C(=N[C@H](C3=NN=C(N32)C)CC(=O)N)C4=CC=C(C=C4)Cl)C
Method in brief: as §1

[3] = compound: CC1=C2C(=CC=C1)N=C(N(C2=O)C3=CC=CC=C3C)CN4C=NC5=C(N=CN=C54)N
Method in brief: as §1

[4] = compound: Cc1sc2c(c1C)C(c1ccc(Cl)cc1)=N[C@@H](CC(=O)OC(C)(C)C)c1nnc(C)n1-2
Method in brief: as §1

[5] = compound: c1ccc([C@@H]2C[C@H]2NC2CCNCC2)cc1
Method in brief: as §1

Measured: log2 fold change

LAMP2 (UniProt P13473)
inactive: [1] 0.022 | [2] -0.006 | [3] -0.041 | [4] -0.078 | [5] 0.074

MGST1 (UniProt P10620)
inactive: [1] -0.061 | [2] 0.032 | [3] -0.11 | [4] 0.05 | [5] 0.008

MAP3K4 isoform 2 (UniProt Q9Y6R4)
inactive: [1] -0.047 | [2] 0.026 | [3] 0.057 | [4] -0.034 | [5] 0.018

KCTD10 (UniProt Q9H3F6)
inactive: [1] -0.014 | [2] -0.009 | [3] 0.007 | [4] -0.01 | [5] 0.03

LYPLA2 (UniProt O95372)
inactive: [1] 0.033 | [2] 0.056 | [3] -0.023 | [4] -0.161 | [5] -0.08

MEPCE (UniProt Q7L2J0)
inactive: [1] 0.017 | [2] 0.001 | [3] 0.064 | [4] 0.028 | [5] 0.008

MED22 (UniProt Q15528)
inactive: [1] 0.013 | [2] 0.065 | [3] 0.013 | [4] 0.195 | [5] 0

IGF2R (UniProt P11717)
inactive: [1] 0.013 | [2] 0.007 | [3] -0.008 | [4] 0.001 | [5] -0.002

ITIH4 (UniProt Q14624)
inactive: [1] -0.088 | [2] 0.015 | [3] 0.089 | [4] -0.133 | [5] -0.006

IKZF1 (UniProt Q13422)
inactive: [1] -0.011 | [2] 0.05 | [3] 0.15 | [4] -0.009 | [5] 0.014

KIAA1324L (UniProt A8MWY0)
inactive: [1] 0.041 | [2] 0.044 | [3] 0 | [4] -0.001 | [5] 0.035

MAGI1 (UniProt Q96QZ7)
inactive: [1] 0.025 | [2] -0.026 | [3] -0.005 | [4] 0.054 | [5] -0.016

MARCKS (UniProt P29966)
inactive: [1] 0 | [2] -0.046 | [3] -0.066 | [4] -0.065 | [5] 0.031

LUZP1 (UniProt Q86V48)
inactive: [1] -0.053 | [2] -0.141 | [3] -0.171 | [4] -0.217 | [5] -0.201

IMMT isoform 4 (UniProt Q16891)
inactive: [1] 0.005 | [2] 0.021 | [3] 0.026 | [4] -0.025 | [5] -0.008

MGST3 (UniProt O14880)
inactive: [1] 0.046 | [2] 0.032 | [3] 0.005 | [4] 0.006 | [5] 0.054

LRBA (UniProt P50851)
inactive: [1] -0.016 | [2] 0.05 | [3] 0.088 | [4] 0 | [5] -0.023

LPIN1 isoform 7 (UniProt Q14693)
inactive: [1] -0.071 | [2] 0.086 | [3] 0.071 | [4] 0.02 | [5] 0.023

LIMD1 (UniProt Q9UGP4)
inactive: [1] 0.006 | [2] 0.004 | [3] -0.014 | [4] -0.005 | [5] 0.028

MAPK14 isoform 2 (UniProt Q16539)
inactive: [1] -0.067 | [2] 0.139 | [3] 0.077 | [4] -0.011 | [5] -0.043

IMMT isoform 2 (UniProt Q16891)
inactive: [1] 0.021 | [2] 0.029 | [3] 0.035 | [4] 0.091 | [5] 0.033

ILKAP (UniProt Q9H0C8)
inactive: [1] -0.071 | [2] 0.076 | [3] 0.135 | [4] -0.045 | [5] -0.046

MAPK12 (UniProt P53778)
inactive: [1] -0.022 | [2] 0.017 | [3] 0.026 | [4] 0.008 | [5] -0.002

MICU2 (UniProt Q8IYU8)
inactive: [1] 0.013 | [2] -0.037 | [3] -0.123 | [4] -0.029 | [5] 0.021

MIEF1 (UniProt Q9NQG6)
UniProt Q9NQG6, sequence (Q9NQG6 whole entry, looked up): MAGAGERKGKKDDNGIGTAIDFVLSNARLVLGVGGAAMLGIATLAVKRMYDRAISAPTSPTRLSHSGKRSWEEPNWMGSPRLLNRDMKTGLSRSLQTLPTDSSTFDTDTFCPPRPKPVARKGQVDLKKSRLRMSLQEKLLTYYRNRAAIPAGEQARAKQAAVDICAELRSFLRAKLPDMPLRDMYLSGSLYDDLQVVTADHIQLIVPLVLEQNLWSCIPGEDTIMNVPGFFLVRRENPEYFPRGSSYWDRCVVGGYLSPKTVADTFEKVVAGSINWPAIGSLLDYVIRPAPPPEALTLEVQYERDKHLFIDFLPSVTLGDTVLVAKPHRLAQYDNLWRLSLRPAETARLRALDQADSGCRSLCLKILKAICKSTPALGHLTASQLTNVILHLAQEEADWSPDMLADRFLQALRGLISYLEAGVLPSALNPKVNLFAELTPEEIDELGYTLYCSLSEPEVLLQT
inactive: [1] -0.043 | [2] 0.053 | [3] 0.047 | [4] -0.024 | [5] -0.054

KPNA6 (UniProt O60684)
inactive: [1] -0.017 | [2] -0.046 | [3] 0.093 | [4] 0.105 | [5] 0.07

LMBRD2 (UniProt Q68DH5)
UniProt Q68DH5, sequence (Q68DH5 whole entry, looked up): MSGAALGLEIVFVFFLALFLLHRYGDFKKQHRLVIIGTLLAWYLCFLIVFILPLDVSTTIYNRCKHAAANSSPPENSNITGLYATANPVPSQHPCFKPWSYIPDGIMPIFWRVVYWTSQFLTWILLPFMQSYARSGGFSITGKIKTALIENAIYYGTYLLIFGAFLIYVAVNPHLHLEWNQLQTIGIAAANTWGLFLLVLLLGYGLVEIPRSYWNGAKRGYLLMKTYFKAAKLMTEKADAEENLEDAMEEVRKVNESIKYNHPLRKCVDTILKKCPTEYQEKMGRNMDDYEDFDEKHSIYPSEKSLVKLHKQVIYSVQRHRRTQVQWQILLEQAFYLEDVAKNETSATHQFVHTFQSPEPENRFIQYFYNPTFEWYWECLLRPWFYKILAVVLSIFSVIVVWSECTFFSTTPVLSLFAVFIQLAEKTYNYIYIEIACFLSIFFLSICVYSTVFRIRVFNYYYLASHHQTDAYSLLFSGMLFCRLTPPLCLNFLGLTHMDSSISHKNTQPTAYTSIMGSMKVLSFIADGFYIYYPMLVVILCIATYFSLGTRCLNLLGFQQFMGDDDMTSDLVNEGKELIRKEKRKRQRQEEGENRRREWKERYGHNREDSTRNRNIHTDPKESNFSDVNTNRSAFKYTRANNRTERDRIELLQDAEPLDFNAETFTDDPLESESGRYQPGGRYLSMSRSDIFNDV
inactive: [1] 0.029 | [2] 0.084 | [3] 0.06 | [4] -0.12 | [5] -0.035

LYN (UniProt P07948)
inactive: [1] 0.035 | [2] 0.038 | [3] 0.013 | [4] 0.028 | [5] -0.043

IPO11 isoform 2 (UniProt Q9UI26)
inactive: [1] 0.048 | [2] 0.064 | [3] 0.01 | [4] 0.013 | [5] 0.001

IK (UniProt Q13123)
inactive: [1] 0.023 | [2] -0.067 | [3] -0.006 | [4] 0.041 | [5] -0.045

KSR1 (UniProt Q8IVT5)
inactive: [1] -0.044 | [2] 0.033 | [3] 0.137 | [4] 0.044 | [5] 0.018

IRF2BPL (UniProt Q9H1B7)
UniProt Q9H1B7, sequence (Q9H1B7 whole entry, looked up): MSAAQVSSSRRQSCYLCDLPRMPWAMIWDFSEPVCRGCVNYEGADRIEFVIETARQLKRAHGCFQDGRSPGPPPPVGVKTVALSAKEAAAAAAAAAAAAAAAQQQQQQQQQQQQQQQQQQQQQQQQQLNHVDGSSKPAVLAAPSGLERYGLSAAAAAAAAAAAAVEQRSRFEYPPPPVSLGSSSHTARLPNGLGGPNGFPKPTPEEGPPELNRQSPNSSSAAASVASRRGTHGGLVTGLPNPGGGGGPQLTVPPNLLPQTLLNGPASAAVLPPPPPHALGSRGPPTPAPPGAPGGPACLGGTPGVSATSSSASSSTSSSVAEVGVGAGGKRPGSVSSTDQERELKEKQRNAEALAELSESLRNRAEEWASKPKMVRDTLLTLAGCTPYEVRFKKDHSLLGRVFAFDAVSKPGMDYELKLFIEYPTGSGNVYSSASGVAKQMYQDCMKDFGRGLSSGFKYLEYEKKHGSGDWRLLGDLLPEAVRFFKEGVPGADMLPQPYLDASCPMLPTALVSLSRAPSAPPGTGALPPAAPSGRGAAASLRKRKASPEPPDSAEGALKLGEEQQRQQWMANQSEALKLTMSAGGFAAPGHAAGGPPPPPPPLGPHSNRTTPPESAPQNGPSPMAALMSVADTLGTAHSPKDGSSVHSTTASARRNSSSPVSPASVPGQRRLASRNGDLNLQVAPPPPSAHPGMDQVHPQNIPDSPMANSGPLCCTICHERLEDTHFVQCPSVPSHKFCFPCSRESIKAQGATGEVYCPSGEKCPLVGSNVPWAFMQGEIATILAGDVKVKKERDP
inactive: [1] -0.051 | [2] 0.027 | [3] 0.001 | [4] -0.067 | [5] -0.043

KXD1 (UniProt Q9BQD3)
inactive: [1] -0.178 | [2] 0.079 | [3] 0.042 | [4] -0.079 | [5] 0.034

MCUR1 (UniProt Q96AQ8)
inactive: [1] -0.02 | [2] 0.018 | [3] 0.007 | [4] -0.008 | [5] -0.023

IRAK4 (UniProt Q9NWZ3)
inactive: [1] -0.077 | [2] -0.006 | [3] 0.009 | [4] -0.012 | [5] -0.056

KEL (UniProt P23276)
UniProt P23276, sequence (P23276 whole entry, looked up): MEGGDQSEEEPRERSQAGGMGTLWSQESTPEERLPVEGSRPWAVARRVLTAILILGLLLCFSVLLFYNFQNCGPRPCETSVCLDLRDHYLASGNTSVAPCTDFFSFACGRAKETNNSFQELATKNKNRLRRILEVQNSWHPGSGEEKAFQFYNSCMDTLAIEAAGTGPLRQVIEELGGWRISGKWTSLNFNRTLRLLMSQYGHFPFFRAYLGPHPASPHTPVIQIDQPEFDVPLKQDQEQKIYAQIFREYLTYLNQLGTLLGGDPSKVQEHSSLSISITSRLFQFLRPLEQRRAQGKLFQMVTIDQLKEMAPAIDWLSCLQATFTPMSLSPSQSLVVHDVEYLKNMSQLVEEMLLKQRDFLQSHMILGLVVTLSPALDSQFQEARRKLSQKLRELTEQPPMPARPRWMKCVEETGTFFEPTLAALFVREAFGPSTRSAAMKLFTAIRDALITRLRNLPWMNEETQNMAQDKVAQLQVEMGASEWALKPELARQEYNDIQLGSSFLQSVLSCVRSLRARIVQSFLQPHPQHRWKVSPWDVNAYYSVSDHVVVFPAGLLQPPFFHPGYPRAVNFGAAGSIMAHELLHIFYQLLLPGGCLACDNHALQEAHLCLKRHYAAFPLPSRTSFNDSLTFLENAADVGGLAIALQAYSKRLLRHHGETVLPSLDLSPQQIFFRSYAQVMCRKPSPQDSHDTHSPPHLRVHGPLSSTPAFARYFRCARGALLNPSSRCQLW
inactive: [1] -0.067 | [2] 0.003 | [3] 0.017 | [4] 0.019 | [5] 0.067

KIF11 (UniProt P52732)
inactive: [1] -0.044 | [2] -0.011 | [3] 0.074 | [4] 0.092 | [5] -0.027

ME2 (UniProt P23368)
inactive: [1] 0.046 | [2] 0.073 | [3] 0.078 | [4] -0.086 | [5] 0.09

IWS1 (UniProt Q96ST2)
inactive: [1] -0.01 | [2] 0.08 | [3] 0.037 | [4] 0.045 | [5] -0.035

MAGEA8 (UniProt P43361)
inactive: [1] 0.075 | [2] -0.035 | [3] 0.02 | [4] -0.119 | [5] 0.077

IPO13 (UniProt O94829)
inactive: [1] -0.005 | [2] 0.008 | [3] 0.098 | [4] 0.037 | [5] 0.034

ITPRIP (UniProt Q8IWB1)
inactive: [1] -0.024 | [2] 0.096 | [3] 0.054 | [4] -0.081 | [5] 0.027

L2HGDH (UniProt Q9H9P8)
inactive: [1] -0.031 | [2] 0.07 | [3] 0.078 | [4] 0.018 | [5] -0.029

MAP4 (UniProt E7EVA0)
inactive: [1] -0.009 | [2] -0.15 | [3] -0.095 | [4] 0.096 | [5] 0.005

MFSD8 (UniProt Q8NHS3)
inactive: [1] -0.134 | [2] -0.033 | [3] 0.074 | [4] -0.289 | [5] 0.119

MFGE8 (UniProt Q08431)
inactive: [1] 0.005 | [2] -0.051 | [3] -0.091 | [4] -0.068 | [5] -0.129

KEAP1 (UniProt Q14145)
inactive: [1] 0.015 | [2] -0.001 | [3] 0.007 | [4] 0.021 | [5] 0.001

MCU (UniProt Q8NE86)
UniProt Q8NE86, sequence (Q8NE86 whole entry, looked up): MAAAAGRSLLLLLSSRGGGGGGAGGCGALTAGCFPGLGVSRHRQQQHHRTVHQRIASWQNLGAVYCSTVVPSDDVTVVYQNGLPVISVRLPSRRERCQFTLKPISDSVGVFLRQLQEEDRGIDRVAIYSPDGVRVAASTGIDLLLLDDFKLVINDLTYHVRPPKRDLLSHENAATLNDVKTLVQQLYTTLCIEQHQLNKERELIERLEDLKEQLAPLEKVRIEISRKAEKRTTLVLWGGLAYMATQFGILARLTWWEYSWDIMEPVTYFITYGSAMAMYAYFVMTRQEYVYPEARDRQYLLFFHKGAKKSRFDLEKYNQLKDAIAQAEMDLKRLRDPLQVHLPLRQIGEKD
inactive: [1] -0.02 | [2] 0.035 | [3] 0.038 | [4] -0.018 | [5] -0.013

MARCKSL1 (UniProt P49006)
inactive: [1] -0.052 | [2] 0.029 | [3] -0.032 | [4] -0.008 | [5] 0.011

MIA2 (UniProt Q96PC5)
UniProt Q96PC5, sequence (Q96PC5 whole entry, looked up): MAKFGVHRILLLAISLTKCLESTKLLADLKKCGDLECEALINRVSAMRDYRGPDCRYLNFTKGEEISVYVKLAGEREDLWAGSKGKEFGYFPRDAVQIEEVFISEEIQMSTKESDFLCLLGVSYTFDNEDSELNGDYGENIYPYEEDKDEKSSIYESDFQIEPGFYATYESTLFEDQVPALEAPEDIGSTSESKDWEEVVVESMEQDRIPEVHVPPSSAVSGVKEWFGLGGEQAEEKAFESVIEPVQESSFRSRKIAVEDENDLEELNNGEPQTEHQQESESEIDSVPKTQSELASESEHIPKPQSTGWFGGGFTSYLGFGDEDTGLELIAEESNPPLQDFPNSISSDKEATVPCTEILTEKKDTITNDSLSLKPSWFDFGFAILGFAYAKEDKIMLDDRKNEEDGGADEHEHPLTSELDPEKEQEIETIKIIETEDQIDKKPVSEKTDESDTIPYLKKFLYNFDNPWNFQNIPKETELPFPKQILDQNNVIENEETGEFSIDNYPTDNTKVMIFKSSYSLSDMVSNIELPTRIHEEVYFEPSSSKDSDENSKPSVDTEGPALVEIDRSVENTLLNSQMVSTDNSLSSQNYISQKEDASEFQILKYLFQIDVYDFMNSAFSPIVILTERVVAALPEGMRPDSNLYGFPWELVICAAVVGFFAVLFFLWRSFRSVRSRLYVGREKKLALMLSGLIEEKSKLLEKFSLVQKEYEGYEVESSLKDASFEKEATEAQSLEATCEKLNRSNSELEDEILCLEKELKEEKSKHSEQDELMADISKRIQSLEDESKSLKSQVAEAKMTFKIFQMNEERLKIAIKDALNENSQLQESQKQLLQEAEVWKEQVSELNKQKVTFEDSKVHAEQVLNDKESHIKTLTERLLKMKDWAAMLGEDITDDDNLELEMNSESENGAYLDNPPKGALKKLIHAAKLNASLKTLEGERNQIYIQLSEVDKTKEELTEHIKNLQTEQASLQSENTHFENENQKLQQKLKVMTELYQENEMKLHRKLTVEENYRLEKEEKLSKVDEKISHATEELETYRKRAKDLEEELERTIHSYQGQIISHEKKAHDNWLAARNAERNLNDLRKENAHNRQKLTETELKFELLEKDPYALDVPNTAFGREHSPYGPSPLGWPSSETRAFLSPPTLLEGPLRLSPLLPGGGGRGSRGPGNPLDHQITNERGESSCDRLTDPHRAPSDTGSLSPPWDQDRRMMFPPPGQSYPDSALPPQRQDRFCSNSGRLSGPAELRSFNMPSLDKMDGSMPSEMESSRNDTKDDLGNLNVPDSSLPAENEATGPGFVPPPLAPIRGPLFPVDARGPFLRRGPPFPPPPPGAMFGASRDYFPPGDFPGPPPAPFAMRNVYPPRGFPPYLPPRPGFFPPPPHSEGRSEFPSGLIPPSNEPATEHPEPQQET
inactive: [1] -0.036 | [2] 0.041 | [3] 0.02 | [4] 0.029 | [5] 0.027

KIF2C (UniProt Q99661)
inactive: [1] -0.062 | [2] -0.021 | [3] 0.094 | [4] 0.002 | [5] -0.029

MICOS13 (UniProt Q5XKP0)
inactive: [1] -0.018 | [2] 0.07 | [3] -0.032 | [4] 0 | [5] 0.003

LENG8 (UniProt Q96PV6)
inactive: [1] 0.036 | [2] 0.177 | [3] -0.356 | [4] -0.028 | [5] 0.022

MICU1 isoform 3 (UniProt Q9BPX6)
inactive: [1] 0.005 | [2] -0.033 | [3] -0.06 | [4] 0.02 | [5] -0.036
